Most compounds without a hit are left out; they make up all but 8% or so of the library.
FMDV inh: foot and mouth disease virus antiviral activity | FMDV antiviral cell-based qHTS | Potency, µM (highest dose often 57.9 µM), inactives show top-dose activity change, negative = inhibition, usual class: inhibitors | hit rate 1.2% among 410,000; calls by dose curve; tested in HEK293T cells; also: read-out not given here; potency is read from the fitted curve at half-maximal effect; % is scaled to controls: 0 for no effect and ±100 for the full control effect; nearly all actives have a fitted effect of over 45% in size
HCV inhibitor: inhibitors of hepatitis C virus infection; Potency, µM (doses to about 41.8 µM), for inactives: at the top dose activity change, negative = inhibition, usual class: inhibitors; hit rate 3.4% among 340,000; Huh7.5.1 HCVcc-Cre infection, luciferase reporter, 44 h; active = well fitted inhibition curve with a large enough effect; inconclusive = small, poorly fitted or top-dose-only effect, or another doubt; inactive = no such curve, though single readings can be large or run the other way; also: potency is read from the fitted curve at half-maximal effect; % is scaled to controls: 0 for no effect and ±100 for the full control effect
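Antiviral activity was scored by luciferase reporter output from cells infected with HCVcc-Cre (~0.5 moi) in presence of compound, 44 h infection period, cells seeded 1,000/well 4 h prior.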
Marburg entry inh: blocks Marburg virus binding to or entry into cells; hit rate 1.8% among 300,000; AID 540276; Marburg virus pseudotyped entry inhibition, cell reporter; Potency, µM (doses to about 37.8 µM), for inactives: at the top dose activity change, negative = inhibition, actives largely listed as inhibitors; calls by dose curve; tested in HEK293 cells; also: potency is read from the fitted curve at half-maximal effect; % is scaled to controls: 0 for no effect and ±100 for the full control effect
Lassa entry inh: inhibitors of Lassa virus binding or cell entry. Lassa virus pseudotype entry inhibition, cell reporter. Potency, µM (highest dose often 37.9 µM), for the others: at the top dose activity change, negative = inhibition, actives largely listed as inhibitors. hit rate 1.2% among 300,000; calls by dose curve; tested in HEK293 cells; also: potency is read from the fitted curve at half-maximal effect; % is scaled to controls: 0 for no effect and ±100 for the full control effect; nearly all actives have a fitted effect of over 50% in size
HCMV inh: inhibitors of human cytomegalovirus. HFF cells, HCMV-luciferase reporter, 72 h; stronger effect = lower value. AID 1259415. activity change, negative = inhibition, % at 57.5 µM. hit rate 4.5% among 410,000; in the data active = activity change below about -60%; inconclusive = no clear call, values can overlap the other calls; inactive = above about -39%; also: % is scaled to controls: 0 for no effect and ±100 for the full control effect
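Human foreskin fibroblasts infected with luciferase-reporter HCMV at MOI 1 PFU/cell, compounds at two doses. Luciferase measured 72 h post infection; normalized to buffer-only basal and Salinomycin (10uM) controls.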
SARS PLP yeast: inhibitors of SARS-CoV papain-like protease in yeast. hit rate 0.19% among 330,000. S. cerevisiae expressing SARS-CoV PLpro, growth rescue. Potency, µM (doses to about 32.9 µM), without a hit: top-dose activity, positive = growth rescue, usual class: activators; calls by dose curve; also: potency is read from the fitted curve at half-maximal effect; 0% is about no effect; nearly all actives have a fitted effect of over 55% in size
Active calls of the source: *; ? = inconclusive; nt = no result given; ! = not confirmed by another sample; [ ] = another dose, or the depositor's remark.

SMILES	FMDV inh	HCV inhibitor	Marburg entry inh	Lassa entry inh	HCMV inh	SARS PLP yeast
Cc1nc(-c2ccccn2)nc(SCC(=O)c2ccccc2)c1Cl	?	-74%	?	?	-82*	-7%
Cc1cccc(OCCCC(=O)Nc2ccc(N(C)C)cc2)c1	56%	-5%	6%	19%	40	-6%
C(=Cc1c[nH]c2ccccc12)c1ccc2ccccc2n1	?	5.6µM*	2.2µM*	?	-92*	nt
Cc1ccc(NC(=O)C(=O)NCC(c2cccnc2)N2CCN(C)CC2)cc1C (stereo not drawn)	-6%	nt	nt	-17%[46.1 µM]	-23	nt
N/C(=N\OC(=O)C12CC3CC(CC(C3)C1)C2)c1ccccc1	47%	5µM*	?	?	65	3%
CN(C[C@H](O)COc1ccc(OC[C@H](O)CN(C)C2CCCCC2)cc1)C1CCCCC1	nt	nt	10µM*	nt	nt	nt
CCCCOc1ccc(C(=O)NCC(=O)N2CCN(Cc3ccc4c(c3)OCO4)CC2)cc1	0%	?	-20%	0%	-68*	3%
Cc1ccc(-c2nnc(Nc3ccc(O)cc3)c3ccccc23)cc1S(=O)(=O)N1CCOCC1	?	nt	nt	?	-88*	nt
Cc1ccc(CN2C(=O)C3(c4ccccc42)N(c2cccc(C(F)(F)F)c2)C(=O)CS3(=O)=O)cc1 (stereo not drawn)	?	nt	nt	-19%[46.1 µM]	-5	nt
Cn1c(-c2cccnc2)cc2cnc(Nc3ccc(F)cc3)cc21	nt	nt	nt	nt	31	nt
Cc1cccc(OCCn2c(-c3ccc(Cl)cc3)nc3ccccc3c2=O)c1C	-24%	nt	1%[46.1 µM]	-25%[46.1 µM]	38	nt
CC1=NN(c2ccccc2)C(=O)/C1=C/C=C/c1ccccc1	35µM*	12%	?	-21%	-69*	-5%
Cc1ccc(C(=O)NCC(c2ccco2)S(=O)(=O)c2ccc(Cl)cc2)cc1C (stereo not drawn)	-29%	nt	nt	-2%[46.1 µM]	-12	nt
N#CC1=C2SCC(O)(c3ccccc3)N2C(=O)CC1c1cccs1 (stereo not drawn)	?	?	0.033µM*!	?	-6	2%
CCOC(=O)c1ccc(NC(=O)c2c(NCc3cc(OC)c(OC)cc3OC)sc3c2CCCC3)cc1	-22%	nt	nt	13%[46.1 µM]	-21	nt
C1=C(c2ccccc2)CCNC1	-7%	14%	?	?	55	1%
CCN(CC)CCn1c(SCC(=O)Nc2cccc(OC)c2)nc2c(sc3ccccc32)c1=O	-16%	1.8µM*	?	?	-37	-1%
CCCCn1c(N)c(N(CCC(C)C)C(=O)CSc2nc3ccccc3n2C)c(=O)[nH]c1=O	-15%	10µM*	6%	-1%	-18	nt
COC(=O)C1CN(C(=O)COc2ccc(Cl)cc2C)c2ccccc2O1 (stereo not drawn)	3%	5%	15%[46.1 µM]	19%[46.1 µM]	-61*	-8%
CCc1ccccc1NC(=O)CN1CCN(CC(=O)Nc2ccc(-c3ccccc3)cc2)CC1	1%	4%	?	2%[46.1 µM]	14	7%
COc1ccc(Cl)cc1NC(=O)Cn1cc2c(n1)CCC(C)C2 (stereo not drawn)	-12%	nt	4%[46.1 µM]	1%[46.1 µM]	-15	nt
C=CCNC(=O)CC(=O)N/N=C/c1ccc(C(=O)OC)cc1	-23%	5%	0%[46.1 µM]	7%	-67*	-2%
CCN(c1ccccc1)S(=O)(=O)c1ccc(C(=O)NC2CCCCC2)cc1	?	nt	nt	nt	5	nt
O=C(c1cc(COc2cccc(C(F)(F)F)c2)on1)N1C[C@H]2CC[C@H]1C2	1%	-21%	?	-9%	-13	-6%
Cc1cccc(C(=O)NC(=S)NNC(=O)c2cccs2)c1	-12%	1%	1%	9%	?	-35%
SMILES	FMDV inh	HCV inhibitor	Marburg entry inh	Lassa entry inh	HCMV inh	SARS PLP yeast
Cc1ccc(S(=O)(=O)Nc2ccc3c(c2)C(=O)N([C@H](C)CO)C[C@H](C)[C@@H](CN(C)C(=O)NC2CCCCC2)OCCCC[C@@H](C)O3)cc1	-30%	nt	nt	nt	-63*	nt
O=c1ccc2c(o1)/C(=C/C=C(Cl)Cl)CCC2	-27%	16µM*	-6%	-3%	-7	-10%
Cc1nc(-c2ccc(Cl)cc2)sc1CCNC(=O)C(=O)Nc1ccc(F)cc1F	5%	nt	nt	7%[46.1 µM]	47	nt
CC(C)c1ccc(NC(=O)c2ccc(CN3CC(=O)N4CCCCC4C3=O)cc2)cc1 (stereo not drawn)	-24%	nt	nt	12%[46.1 µM]	26	nt
Cc1nn(Cc2ccccc2Cl)c(Cl)c1C(=O)O	-24%	5%	-4%[46.1 µM]	29%[46.1 µM]	7	7%
O=C(COc1ccc(F)cc1)Nc1ccccc1C(=O)OCc1cc(=O)n2nc(C3CC3)sc2n1	-22%	nt	nt	5%[46.1 µM]	30	nt
CCNc1ncc2nc(-c3ccccc3)c(=O)n(C)c2n1	31%	nt	nt	nt	nt	nt
CCOC(=O)/C(=C\c1cccnc1)C(=O)c1cc(C(C)=O)c(Nc2ccccc2)s1	4µM*	?	?	?	nt	-51%
CCCCCCSc1cc(-c2nc3ccc(C)cn3c2NCc2ccccc2)ccc1OC	40µM*!	-16%[8.37 µM]	nt	nt	54	-5%
COc1ccc(/C=N/NC(=O)c2nc(Cl)c(Cl)c(N)c2Cl)cc1COc1ccc(F)cc1F	-23%	11µM*	6%	?	44	1%
Cc1cccc(OCCCSc2nc(-c3ccc(C(C)(C)C)cc3)nc3cc(=O)[nH]n23)c1C	-8%	nt	nt	29%[46.1 µM]	?	nt
Fc1cccc(-c2nnn3c2nc(NCCc2ccccc2)c2ccccc23)c1	8%	nt	1%[46.1 µM]	11%[46.1 µM]	59	nt
COc1cccc(C(C(=O)NC2CCCCC2)N(C(=O)c2cccs2)c2ccc3c(c2)OCO3)c1 (stereo not drawn)	-13%	?	-33%	?	-83*	17%
COc1ccccc1NC(=O)CNC(=O)Cn1c(C)cc2ccccc2c1=O	-13%	-2%	-19%[46.1 µM]	-8%[46.1 µM]	6	5%
COc1ccc(CNC(=O)c2ccc(-c3nc(CSc4ccccc4)c(C)o3)cc2)cc1OC	-4%	nt	nt	1%[46.1 µM]	9	nt
OC(COc1ccc(OCC(O)CN2CCCCCC2)cc1)CN1CCCCCC1 (stereo not drawn)	-19%	7.1µM*	11µM*	?	nt	-4%
CN(c1ccccc1)S(=O)(=O)c1cccc(NC(=O)c2ccc3ncsc3c2)c1	35µM*	11µM*	?	?	0	-2%
Cc1oc2c(c(C)nn2-c2ccccc2)c(=O)c1Cl	nt	nt	nt	nt	51	nt

Assay outcomes (PubChem BioAssay)
